# Measurements taken from ChEMBL document CHEMBL3988442, “University of Dundee, Small-Polar-MMV Screening Library” (2021).
# Among all 38,000 compounds or so, about 1,200 (3.2%) showed an effect of 50% or more. The median lay at about -58%. This is one part of a sample in which strong results are shown more often than they occur.
# Tested on: Plasmodium falciparum
# Assay: Calibr Malaria Delayed Death Assay SOP
# Assay type: functional, organism-based
# Design: scale not given: in the data most compounds retested in dose-response had high values
# Details: concentration 4.99e-06 (unit not given; other assays of the set use mol/L)
row,Structure (SMILES),Percent Effect [%]
1,COc1ccc(F)c(CN2CCCC(O)(CNCc3ccon3)C2=O)c1 (centres undefined),-23.9
2,COCCNC(=O)C[C@@H]1COC[C@H]2CN(C(=O)C3CCOCC3)C[C@@H]12,-84.55
3,O=C(Nc1nccs1)C1CCCN1Cc1ccccn1 (centres undefined),93.51
4,CCC[C@H]1CN(Cc2cc(C)no2)C[C@@H]1NC(=O)C1(COC)CCC1,-58.42
5,N#CCCN(Cc1ccccn1)C(=O)c1cccc(CN2CCCC2)c1,-57.26
6,NC1CCCCN(Cc2cc(-c3ccccc3OC(F)(F)F)no2)C1 (centres undefined),70.63
7,Nc1nc2c(c(NC(=O)Nc3cccc(Cl)c3)n1)CCCC2,-1.173
8,CS(=O)(=O)NC1CCN(CCOCc2ccccc2)CC1,2.46
9,CC(=O)c1cc2c(=O)[nH]c(=O)n(C)c2nc1C,-16.7
10,Cn1ccnc1CN1CC2(CCN(Cc3ccncc3)C2)C1,-45.53
11,NC(=O)c1ccc(CN2CCC(N3CCCCC3)CC2)cc1,-16.53
12,CC(C)c1nc(CNC2CCCN(c3cccnn3)C2)no1 (centres undefined),-23.44
13,c1ccc(CCCN2CC(n3cccn3)C2)cc1,-65.67
14,CC(C)C(C)NC(=O)Nc1cccc2c1CCN(S(C)(=O)=O)C2 (centres undefined),-62.13
15,CS(=O)(=O)Nc1nn(Cc2ccc(F)cc2)cc1Br,-19.12
16,Cc1noc(C)c1CCC(=O)N1CCCCC1CNS(C)(=O)=O (centres undefined),-22.15
17,O=C(NCc1cccs1)[C@@H]1CC[C@@H]2[C@@H](CCN2CC2CCC2)O1.O=C(O)C(F)(F)F,20.57
18,CCN1CCCC1CN(CCN(C)C)S(=O)(=O)c1cccc(C#N)c1 (centres undefined),58.76
19,COc1c(C)cnc(CN2CCOC(Cn3cc(C)cn3)C2)c1C (centres undefined),-74.84
20,O=C(Cn1ccc2sccc2c1=O)NC1CCCCC1,-23.53
21,Cc1nnc(C(NS(=O)(=O)c2cc(F)c(C)cc2F)C(C)C)[nH]1 (centres undefined),-26.37
22,CN1CCc2cc(C(CNS(=O)(=O)c3cccs3)N3CCCC3)ccc21 (centres undefined),13.73
23,COc1cccc(CN(C)Cc2ccccc2C#N)c1OC,-10.45
24,Cc1ccc(CN2CCC3(CCCN(Cc4ccc(F)c(F)c4)C3)C2)o1 (centres undefined),25.14
25,OCC1(O)CCN(Cc2ccc(C3CCCCO3)o2)CC1 (centres undefined),-16.13

row,Structure (SMILES),Percent Effect [%]
1,O=C(COCC1CC1)Nc1ncccc1I,-99.18
2,COCCO[C@H]1CCN(Cc2cccnc2)[C@H]1Cc1cccnc1.O=C(O)C(F)(F)F.O=C(O)C(F)(F)F.O=C(O)C(F)(F)F,3.1
3,CCCC(=O)N1CCC2(CC1)CC(NC(C)=O)c1ccccc1O2 (centres undefined),-58.82
4,CC(C)n1ccnc1CN1CCOC(CCc2ccccc2)C1 (centres undefined),7.997
5,CN(CCO)CC1COCCN1C(=O)C1CCCCC1.O=CO (centres undefined),-110.9
6,CCNc1ncc(CN(CCN(C)C)Cc2ccc(C)s2)cn1,37.82
7,CC(C)(C(=O)NCC1CCN(Cc2ncc[nH]2)C1)c1ccccc1 (centres undefined),-18.61
8,CN(C)C(=O)CC1CC2(CCN(Cc3ccco3)CC2)c2ccccc21.O=C(O)C(F)(F)F (centres undefined),24.78
9,Cc1ccc(-c2cn3c(n2)CO[C@@H](CNCc2nccn2C)C3)cc1,87.31
10,CC(C#N)CSc1ccccc1NCC(=O)NC1CCCCC1 (centres undefined),-62.9
11,CC(C)Nc1ncnc2c1CCN(Cc1nccn1C)CC2.O=C(O)C(F)(F)F.O=C(O)C(F)(F)F,-41.64
12,CN(Cc1ccco1)[C@@H]1CN(CC2CCOCC2)C[C@@H]2CCCO[C@@H]21.O=C(O)C(F)(F)F.O=C(O)C(F)(F)F,11.5
13,COc1cc(OC)c(C2CC(=O)Oc3cc(C)[nH]c(=O)c32)c(OC)c1 (centres undefined),-23.56
14,Cc1ccc(CN2CCN(c3nc4c(s3)c(C)nn4C)C(C)C2=O)cc1 (centres undefined),68.91
15,Cc1ccc(C(CNCc2cccc3c2OCO3)N2CCOCC2)o1 (centres undefined),65.56
16,CCN(C)CC(C)Cn1cnc(-c2ccccc2)c1C (centres undefined),-12.51
17,Cc1c(C)n(Cc2ccccn2)c2nc3c(c(N)c12)CCCCC3,22.61
18,Cc1ccc(N(C)C2CCN(C(=O)CCc3ccco3)CC2)nn1,-48.98
19,COc1ccccc1OCC(=O)NCC(O)(c1cccs1)C1CC1 (centres undefined),-17.87
20,COc1cc(NC(=O)c2ccc(Cl)cc2F)c(C(=O)N(C)C)cc1OC,-107.3
21,CC(C)c1cc(NC(=O)c2ccc([S+]([O-])C(C)C)cc2)[nH]n1 (centres undefined),-180.3
22,CN(Cc1ncc(-c2ccccc2)o1)CC1CCCN1c1cccnn1 (centres undefined),-41.68
23,CC1CC(=O)c2cc(C(=O)N3CCc4ccccc43)c(=O)[nH]c2C1 (centres undefined),-103.7
24,N[C@@H]1CC[C@@H](Nc2nccc(CCC(F)(F)F)n2)C1,-7.999
